In PubChem BioAssay (NCATS) one finds Potency data, which are given here for 38 molecules.

Results filed as inconclusive are left out. Entries that show only a call come without a potency. Activity calls are given as the source filed them. The call rests on the fitted dose curve; tested in HEK293 reporter line.
Further: nearly all actives have a fitted effect of over 80% in size.

A short description of one assay: qHTS for Inhibitors of the Functional Ribonucleoprotein Complex (vRNP) of Lassa (LASV) Arenavirus: Viability assay - alamar blue signal for LASV Primary Screen (AID 1347083). To be noted: cell viability, alamar blue fluorescence (LASV minigenome counter-screen); series mostly up to 57.5 µM. For orientation: In qHTS, concentration-response curves come from the screen itself.
On to `COc1ccc2[nH]cc(CCNC(C)=O)c2c1`, for which the Potency entry was “inactive”.

Regarding `CC(=O)Nc1ccc(/C=N/NC(N)=S)cc1`, the Potency result was “inactive”.

Consider `Cc1cc2cc3c(C)cc(=O)oc3c(C)c2o1`, for which the Potency entry was “inactive”.

For `CCc1cc(S(=O)(=O)O)c2cc(C(C)C)cccc1-2`, the Potency entry was “inactive”.

As to `CN(C)[C@@H]1C(=O)C(C(N)=O)=C(O)[C@@]2(O)C(=O)C3=C(O)c4c(O)cccc4C[C@H]3C[C@@H]12`, the Potency entry is “inactive”.

For the molecule `C[C@]12CCC(=O)C=C1CC[C@H]1[C@@H]3CC[C@](O)(C(=O)CO)[C@@]3(C)C[C@H](O)[C@@]12F`, the Potency entry was “inactive”.

In the case of `CC(COc1ccccc1)NN` (stereo unspecified), the Potency result is “inactive”.

Turning to `CC(CC(C#N)(c1ccccc1)C(C)C)N(C)C` (stereo unspecified), the Potency result was “inactive”.

As for `NCc1ccc(S(N)(=O)=O)cc1`, the Potency entry is “inactive”.

On to `CC12CCC(CC1)C(C)(C)O2`, for which the Potency result is “inactive”.

As to `Cc1ccnc(NS(=O)(=O)c2ccc(N)cc2)n1`, the Potency entry is “inactive”.

Consider `COc1ccnc(CS(=O)c2nc3ccc(OC(F)F)cc3[nH]2)c1OC` (stereo unspecified), for which the Potency entry was “inactive”.

With `CN1CCN(c2c(F)cc3c(=O)c(C(=O)O)cn4c3c2SCC4)CC1`, the Potency entry was “inactive”.

Turning to `C[N+](C)(C)CCCCCC[N+](C)(C)C`, the Potency entry was “inactive”.

Consider `CN1[C@@H]2CCC[C@@H]1CC(NC(=O)c1nn(C)c3ccccc13)C2` (stereo partly specified), for which the Potency result is “inactive”.

For the molecule `OCc1ccc(Cl)cc1Cl`, the Potency result was “inactive”.

On to `CC(=O)NC(=O)c1ccccc1O`, for which the Potency entry is “inactive”.

As for `NCCCC[C@H](N[C@@H](CCc1ccccc1)C(=O)O)C(=O)N1CCC[C@H]1C(=O)O`, the Potency result was “inactive”.

For the molecule `O=c1[nH]cnc2[nH]ncc12`, the Potency entry was “inactive”.

For the molecule `CCC(C(=O)OCCN(CC)CC)c1ccccc1` (stereo unspecified), the Potency result was “inactive”.

On to `O=C(Oc1ccccc1)c1ccccc1O`, for which the Potency result is “inactive”.

In the case of `CN1CCN(N)CC1`, the Potency result is “inactive”.

On to `COc1ccc(C2CNC(=O)C2)cc1OC1CCCC1` (stereo unspecified), for which the Potency entry is “inactive”.

`Cc1c(C(=O)NCCO)[n+](=O)c2ccccc2n1[O-]`: the Potency entry was “inactive”.

With `CC(=O)O[C@]1(C(C)=O)CC[C@H]2[C@@H]3C[C@H](C)C4=CC(=O)CC[C@]4(C)[C@H]3CC[C@@]21C`, the Potency entry was “inactive”.

With `CN1C(C)(C)CCCC1(C)C`, the Potency result is “inactive”.

`Cc1ccc(-c2ccccc2C#N)cc1`: the Potency result was “inactive”.

Turning to `Cc1c(I)c(=O)n(-c2ccccc2)n1C`, the Potency result was “inactive”.

For `O=C(CS(=O)Cc1ccco1)NC/C=C\COc1cc(CN2CCCCC2)ccn1` (stereo unspecified), the Potency entry was “inactive”.

Regarding `CC(C)(C)NCC(O)c1cc(O)cc(O)c1` (stereo unspecified), the Potency result was “inactive”.

Take `COCCOCC(OC)OC`: the Potency entry is “inactive”.

As to `COc1cc(OC)c(C(=O)CCCN2CCCC2)c(OC)c1`, the Potency entry was “inactive”.

With `CCN1CC(CCN2CCOCC2)C(c2ccccc2)(c2ccccc2)C1=O` (stereo unspecified), the Potency entry is “inactive”.

In the case of `CCOC(=O)Oc1ccc(CCNC(=O)[C@H](CCSC)NC(C)=O)cc1OC(=O)OCC`, the Potency entry is “inactive”.

For `CC(C)CCOC(=O)c1ccc(N(C)C)cc1`, the Potency entry was “inactive”.

Take `O=C(CCCl)NCc1ccccc1`: the Potency entry is “inactive”.

With `NS(=O)(=O)c1cc(C(=O)O)cc(N2CCCC2)c1Oc1ccccc1`, the Potency entry was “inactive”.

As for `Cc1ccc(C(=O)C(=O)O)cc1C`, the Potency result is “inactive”.

Another assay is described as follows: qHTS for Inhibitors of the Functional Ribonucleoprotein Complex (vRNP) of Lymphocytic Choriomeningitis Arenaviruses (LCMV): Viability assay - alamar blue signal for LCMV Primary Screen (AID 1347085). To be noted: alamar blue viability counter-screen, LCMV vRNP screen cells; series mostly up to 57.5 µM.
For the molecule `COc1ccc2[nH]cc(CCNC(C)=O)c2c1`, the Potency entry was “inactive”.

Turning to `CC(=O)Nc1ccc(/C=N/NC(N)=S)cc1`, the Potency entry was “inactive”.

Take `Cc1cc2cc3c(C)cc(=O)oc3c(C)c2o1`: the Potency result was “inactive”.

On to `CCc1cc(S(=O)(=O)O)c2cc(C(C)C)cccc1-2`, for which the Potency entry is “inactive”.

Consider `CN(C)[C@@H]1C(=O)C(C(N)=O)=C(O)[C@@]2(O)C(=O)C3=C(O)c4c(O)cccc4C[C@H]3C[C@@H]12`, for which the Potency entry was “inactive”.

For the molecule `C[C@]12CCC(=O)C=C1CC[C@H]1[C@@H]3CC[C@](O)(C(=O)CO)[C@@]3(C)C[C@H](O)[C@@]12F`, the Potency result is “inactive”.

Turning to `CC(COc1ccccc1)NN` (stereo unspecified), the Potency result was “inactive”.

Turning to `CC(CC(C#N)(c1ccccc1)C(C)C)N(C)C` (stereo unspecified), the Potency result was “inactive”.

Regarding `NCc1ccc(S(N)(=O)=O)cc1`, the Potency result was “inactive”.

For `CC12CCC(CC1)C(C)(C)O2`, the Potency entry is “inactive”.

As to `Cc1ccnc(NS(=O)(=O)c2ccc(N)cc2)n1`, the Potency result was “inactive”.

Regarding `COc1ccnc(CS(=O)c2nc3ccc(OC(F)F)cc3[nH]2)c1OC` (stereo unspecified), the Potency entry is “inactive”.

For the molecule `CN1CCN(c2c(F)cc3c(=O)c(C(=O)O)cn4c3c2SCC4)CC1`, the Potency entry was “inactive”.

For `C[N+](C)(C)CCCCCC[N+](C)(C)C`, the Potency result is “inactive”.

Regarding `CN1[C@@H]2CCC[C@@H]1CC(NC(=O)c1nn(C)c3ccccc13)C2` (stereo partly specified), the Potency result was “inactive”.

As for `OCc1ccc(Cl)cc1Cl`, the Potency entry was “inactive”.

In the case of `CC(=O)NC(=O)c1ccccc1O`, the Potency entry was “inactive”.

As for `NCCCC[C@H](N[C@@H](CCc1ccccc1)C(=O)O)C(=O)N1CCC[C@H]1C(=O)O`, the Potency result was “inactive”.

For `O=c1[nH]cnc2[nH]ncc12`, the Potency entry is “inactive”.

As for `CCC(C(=O)OCCN(CC)CC)c1ccccc1` (stereo unspecified), the Potency result is “inactive”.

Take `O=C(Oc1ccccc1)c1ccccc1O`: the Potency result was “inactive”.

Regarding `CN1CCN(N)CC1`, the Potency result was “inactive”.

With `COc1ccc(C2CNC(=O)C2)cc1OC1CCCC1` (stereo unspecified), the Potency result is “inactive”.

With `Cc1c(C(=O)NCCO)[n+](=O)c2ccccc2n1[O-]`, the Potency result is “inactive”.

In the case of `CC(=O)O[C@]1(C(C)=O)CC[C@H]2[C@@H]3C[C@H](C)C4=CC(=O)CC[C@]4(C)[C@H]3CC[C@@]21C`, the Potency entry is “inactive”.

As to `CN1C(C)(C)CCCC1(C)C`, the Potency entry was “inactive”.

For `Cc1ccc(-c2ccccc2C#N)cc1`, the Potency result is “inactive”.

With `Cc1c(I)c(=O)n(-c2ccccc2)n1C`, the Potency result is “inactive”.

For `O=C(CS(=O)Cc1ccco1)NC/C=C\COc1cc(CN2CCCCC2)ccn1` (stereo unspecified), the Potency result was “inactive”.

Turning to `CC(C)(C)NCC(O)c1cc(O)cc(O)c1` (stereo unspecified), the Potency entry is “inactive”.

`COCCOCC(OC)OC`: the Potency result was “inactive”.

As for `COc1cc(OC)c(C(=O)CCCN2CCCC2)c(OC)c1`, the Potency entry is “inactive”.

For the molecule `CCN1CC(CCN2CCOCC2)C(c2ccccc2)(c2ccccc2)C1=O` (stereo unspecified), the Potency result is “inactive”.

Turning to `CCOC(=O)Oc1ccc(CCNC(=O)[C@H](CCSC)NC(C)=O)cc1OC(=O)OCC`, the Potency entry was “inactive”.

With `CC(C)CCOC(=O)c1ccc(N(C)C)cc1`, the Potency entry was “inactive”.

Consider `O=C(CCCl)NCc1ccccc1`, for which the Potency result is “inactive”.

Turning to `NS(=O)(=O)c1cc(C(=O)O)cc(N2CCCC2)c1Oc1ccccc1`, the Potency result is “inactive”.

Consider `Cc1ccc(C(=O)C(=O)O)cc1C`, for which the Potency entry is “inactive”.
